Results reported in PubChem BioAssay AID687028 (Broad Institute, 2013).
Among all 1,400 compounds or so, about 55 (4%) were called active. How the calls were made is not given here. These entries were drawn from the full list. Entries with a potency or affinity are not part of this list.

Assay: A549 cell toxicity, dose response, cytotoxicity control, plate reader, cherry-pick samples (AID 687028);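 further: cells incubated with compound for three days before reading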
Conditions: series mostly up to 19.5 µM; activity change, negative = toxicity: at the top concentration

Row | Structure (SMILES) | activity change, negative = toxicity
1 | COc1ccc(-c2cnc3c(NC(C)=O)cc(-c4ccccc4OC)cn23)cc1OC | -5.73% (inactive)
2 | O=C(OCc1ccccc1)N1CCC2CC1c1ccc(-c3ccc4c(c3)OCO4)cc12 (stereo not given) | -3.39% (inactive)
3 | Cc1cc(F)ccc1S(=O)(=O)Nc1ncnc2scc(-c3ccc(F)cc3)c12 | 1.95% (inactive)
4 | C[C@@H]1CN([C@@H](C)CO)C(=O)c2cc(NC(=O)Nc3ccc(C(F)(F)F)cc3)ccc2O[C@@H]1CN(C)C(=O)NC1CCCCC1 | -5.36% [at 21 µM] (inactive)
5 | CC1(C(=O)NCc2ccccc2)CN(S(C)(=O)=O)CC(=O)N1CCc1ccccc1F (stereo not given) | 3.86% (inactive)
6 | COc1ccccc1S(=O)(=O)N(C)C[C@H]1Oc2cc(C#CCC(C)C)ccc2S(=O)(=O)N([C@@H](C)CO)C[C@@H]1C | -33% (inactive)
7 | Cc1ccc2oc3c(c(=O)c2c1)C(c1cccc(Cl)c1)N(CCCN1CCOCC1)C3=O (stereo not given) | -1.92% (inactive)
8 | O=C(NCc1ccccn1)C(=O)NCC1OCCN1S(=O)(=O)c1ccc(Br)cc1 (stereo not given) | 8.48% (inactive)
9 | O=C(c1ccc2c(c1)OCO2)N1CCC(Cc2ccccc2)CC1 | 7.07% (inactive)
10 | CC1(NC(=O)c2cc(Cl)nc3ccccc23)CCS(=O)(=O)C1 (stereo not given) | -2.91% (inactive)
11 | COc1ccc(Cl)cc1N1C(=O)CC(N2CCN(S(=O)(=O)c3ccccc3F)CC2)C1=O (stereo not given) | 1.09% (inactive)
12 | CN(C)c1ccc(-c2cc3ccccc3c(=O)o2)cc1 | 1.1% (inactive)
13 | Cc1ccc(C)c(C(Nc2ccccc2)c2ccc3ccc(C)nc3c2O)c1 (stereo not given) | -0.272% (inactive)
14 | CCOC(=O)Cc1sc(N)nc1C | 0.064% (inactive)
15 | O=C(Nc1cccc(Cl)c1)c1ccccc1 | -3.71% (inactive)
16 | CCCCCNC(=O)c1[nH]c(C(F)(F)F)nc1-c1ccccc1 | 6.01% (inactive)
17 | COC(=O)c1ccc2nc(C3CCCCC3)c(Cc3ccccc3OC)n2c1 | -1.25% (inactive)
18 | CCCCNC(=O)c1ccc(NS(=O)(=O)c2ccc3[nH]c(=O)[nH]c3c2)cc1 | 0.722% (inactive)
19 | CC(=O)Nc1cccc2ncccc12 | -0.652% (inactive)
20 | COc1cc(NC(C)=O)c2ncccc2c1Br | 3.43% (inactive)
21 | CCOc1cc(CNCCN2CCOCC2)ccc1OCc1ccccc1Cl | -1.76% (inactive)
22 | CC1=NCCN1CCNC(=O)Nc1ccc(C(C)(C)C)cc1 | 3.62% (inactive)
23 | C[C@H](CO)N1C[C@H](C)[C@H](CN(C)C)Oc2ncc(C#CC3CC3)cc2C1=O | 1.84% (inactive)
24 | C/C=C/c1ccc([C@H]2[C@@H](CO)N3CCCCN(S(=O)(=O)c4ccccc4)C[C@@H]23)cc1 | 1.81% (inactive)

Row | Structure (SMILES) | activity change, negative = toxicity
25 | C[C@H](CO)N1C[C@H](C)[C@H](CN(C)C(=O)c2ccccc2)Oc2cc(C3=CCCCC3)ccc2S1(=O)=O | -2.34% (inactive)
26 | Cc1ccc(S(=O)(=O)N(C)C[C@H]2Oc3ccc(NS(=O)(=O)c4ccc(F)cc4)cc3C(=O)N([C@H](C)CO)C[C@@H]2C)cc1 | -2.45% [at 21 µM] (inactive)
27 | Cc1ccc(OCCCCNC(C)c2ccccc2)c(C)c1 (stereo not given) | 2.38% (inactive)
28 | Cc1cc(O)c(C(C)C)cc1NC(=O)c1ccccc1Cl | -1.25% (inactive)
29 | Cc1ccc(NC(=O)C(=O)NCC2CCCN2S(=O)(=O)c2cccs2)cc1 (stereo not given) | 1.62% (inactive)
30 | N#C[C@@H]1[C@H](c2ccc(C#Cc3ccccc3F)cc2)[C@@H](CO)N1C(=O)C1CC1 | 1.1% (inactive)
31 | COc1ccc(C(C)(NC(C)=O)c2nc(-c3cccc(F)c3)cs2)cc1 (stereo not given) | 3.2% (inactive)
32 | ClCCCc1cn(C[C@H]2CC[C@@H]([C@@H]3CC[C@H](Cn4cc(CCCCl)nn4)O3)O2)nn1 | 7.49% (inactive)
33 | C[C@H]1CN([C@@H](C)CO)C(=O)c2cccc(NS(=O)(=O)c3ccccc3)c2O[C@@H]1CN(C)Cc1ccc(Cl)c(Cl)c1 | -3.38% (inactive)
34 | Cc1c(C(=O)OC(C)C)sc(N)c1C(=O)OC(C)C | 1.5% (inactive)
35 | O=C(NCCNC(=O)c1cc(F)cc(F)c1)c1cc(F)cc(F)c1 | -3.56% (inactive)
36 | CCCc1nc2ccccc2n1C(C)C(=O)NC(C)(C)C (stereo not given) | 3.89% (inactive)
37 | O=C(NCc1ccccc1)C(c1ccncc1)n1c(=O)c(-c2ccccc2)nc2ccccc21 (stereo not given) | 4.91% (inactive)
38 | COc1ccc2c3c([nH]c2c1)[C@@H](CO)N(C(=O)C1CCOCC1)CC31CN(C)C1 | -1.01% (inactive)
39 | CN(C)C(=O)c1cccc(-c2ccc3c(c2)[C@@H]2[C@@H](CCN2C(=O)Cc2ccncc2)[C@@H](CO)N3)c1 | 6.17% (inactive)
40 | COc1ccc(C)cc1NC(=O)C1CCN(S(=O)(=O)c2cccc3cccnc23)CC1 | 7.52% (inactive)
41 | COc1ccc(CC(=O)Nc2ccc(C)c(S(=O)(=O)N3CCCCCC3)c2)cc1 | -1.27% (inactive)
42 | O=c1c2cc(Br)ccc2[nH]c(=S)n1Cc1ccccn1 | -1.61% (inactive)
43 | CCc1c(C(=O)Nc2cc(C(=O)OC)ccc2C)csc1C | 4.93% (inactive)
44 | CC(=O)Nc1cccc(OCCCNC(=O)c2ccc(C(C)(C)C)cc2)c1 | -4.38% (inactive)
45 | CC(C)(C)c1ccc(C(=O)Nc2ccc3c(c2)C(=O)NC3=O)cc1 | 12.8% (inactive)
46 | CN(C)CC(=O)Nc1ccc2c(c1)[C@@H]1C[C@@H](CC(=O)NC3CCCCC3)O[C@H](CO)[C@@H]1O2 | -0.282% (inactive)
47 | CC(Oc1ccccc1Cl)C(=O)N1CCOCC1 (stereo not given) | 1.54% (inactive)
48 | COc1cccc(NC(=O)COc2cccc3c2CCNC3=O)c1 | 2.81% (inactive)

Row | Structure (SMILES) | activity change, negative = toxicity
49 | Cc1ccc(C)c(NS(=O)(=O)c2cc(C(=O)NCc3ccncc3)ccc2C)c1 | 4.78% (inactive)
50 | Cc1ccc(NC(=O)C2CCN(S(C)(=O)=O)CC2)cc1Cl | 0.073% (inactive)
51 | COc1ccc(NC(=O)N2C[C@@H](O)COC[C@@H]3O[C@H](CC(=O)NC4Cc5ccccc5C4)CC[C@H]32)cc1 | 0.889% (inactive)
52 | O=C(NCCN1CCC(n2c(=O)[nH]c3ccccc32)CC1)c1ccccc1 | 3.87% (inactive)
53 | COC(=O)[C@]12CCCCC=C1N(Cc1cccc3ccccc13)C(=O)[C@H](CC(=O)NCCC(C)C)C2 | 3.24% (inactive)
54 | CCOC(=O)[C@]12CCCC=C1N(Cc1ccccc1)C(=O)[C@H](CC(=O)NCc1cccs1)C2 | 5.87% (inactive)
55 | CCCCNC(=O)C[C@@H]1C[C@@]2(C(=O)OC)CCCCC=C2N(CCC2=CCCCC2)C1=O | -3.84% (inactive)
56 | CCOC(=O)[C@]12CCC=C1N(Cc1cccc3ccccc13)C(=O)[C@H](CC(=O)N1CCCC1)C2 | 4.62% (inactive)
57 | O=C(c1ccc(F)cc1)N1CCC(C(=O)N2CCCc3ccccc32)CC1 | 1.63% (inactive)
58 | COc1ccccc1CN1[C@H](CO)[C@@H](c2ccccc2)C12CN(C(=O)c1ccccn1)C2 | -3.67% (inactive)
59 | CCc1cccc(OCCN2CCCC2)c1 | 6.55% (inactive)
60 | CC1CCN(CCOc2ccc(OCc3ccccc3)cc2)CC1 | 5.09% (inactive)
61 | CC(OC(=O)c1ccc2c(=O)n3c(nc2c1)CCC3)C(=O)NC1CCCCC1C (stereo not given) | 0.101% (inactive)
62 | C[C@@H]1CCCCO[C@H](CN(C)Cc2ccc(C(F)(F)F)cc2)[C@H](C)CN([C@@H](C)CO)C(=O)c2cc(NC(=O)c3ccccc3)ccc2O1 | -31.1% (inactive)
63 | C[C@H](CO)N1C[C@H](C)[C@H](CN(C)C(=O)Nc2ccc(F)cc2)OCCCC[C@H](C)Oc2ccc(NC(=O)c3ccccc3)cc2C1=O | -6.69% (inactive)
64 | C[C@@H]1CCCCO[C@@H](CN(C)C(=O)Nc2ccc(C(F)(F)F)cc2)[C@H](C)CN([C@H](C)CO)C(=O)c2cc(NC(=O)Cc3ccccc3)ccc2O1 | -4.73% (inactive)
65 | C[C@@H]1CN([C@H](C)CO)C(=O)c2cc(NC(=O)Nc3ccc(C(F)(F)F)cc3)ccc2O[C@@H](C)CCCCO[C@@H]1CN(C)C(=O)Cc1ccccc1 | 3.37% (inactive)
66 | Cc1nc2ccccc2n1C(c1cccnc1)c1nc2ccccc2[nH]1 (stereo not given) | 3.62% (inactive)
67 | O=C1c2ccccc2C(=O)N1CC(=O)N1c2ccccc2Sc2ccc(C(F)(F)F)cc21 | 4.42% (inactive)
68 | COc1ccccc1NCC(=O)N/N=C(\C)c1ccc(Br)s1 | 3.35% (inactive)
69 | O=C(NCCCCNC(=O)c1cccnc1Cl)c1cccnc1Cl | 1.96% (inactive)
70 | Cc1ccc(CNCc2cc(Cl)ccc2O)cc1 | -0.534% (inactive)
71 | Oc1ccc(Cl)cc1CNCc1ccc(F)cc1 | 0.475% (inactive)
72 | O=C(NC1CC1)c1cccc(NC(=O)c2cc(S(=O)(=O)N3CCOCC3)ccc2Cl)c1 | 5.28% (inactive)

Row | Structure (SMILES) | activity change, negative = toxicity
73 | O=C(C[C@@H]1CC[C@H]2[C@@H](COC[C@H](O)CN2C(=O)c2ccccc2F)O1)NCc1ccccc1 | 4.14% (inactive)
74 | COc1cccc(C(=O)N2CCOCC2)c1 | 3.69% (inactive)
75 | CCC(=O)Nc1nnc(/C=C/c2ccc(OC)cc2)s1 | 3.82% (inactive)
76 | C[C@@H]1CCCCO[C@H](CN(C)C(=O)NC2CCCCC2)[C@@H](C)CN([C@H](C)CO)C(=O)c2cc(NC(=O)CCCCCC(=O)Nc3ccccc3N)ccc2O1 | -0.471% [at 21 µM] (inactive)
77 | Clc1cc(Br)ccc1OCCCn1ccnc1 | -3.3% (inactive)
78 | Clc1cc(Br)ccc1OCCOCCN1CCCC1 | 3.02% (inactive)
79 | COc1ccc(C(=O)NCCNc2nc3c(C)cccc3cc2C#N)cc1OC | -1.18% (inactive)
80 | Cn1c(N)c(C(=O)N2CCN(c3ccccc3)CC2)c(=O)n(C)c1=O | 0.876% (inactive)
81 | CN1c2ccc(Br)cc2[C@H]2[C@H](CCN2C(=O)C2CCC2)[C@H]1CO | -2.31% [at 21 µM] (inactive)
82 | CN1c2ccc(Br)cc2[C@@H]2[C@@H](CCN2C(=O)C2CCCC2)[C@H]1CO | 13.6% (inactive)
83 | COc1cccc(C2(c3cccc(OC)c3)CC2C(=O)Nc2ccc(F)cc2)c1 (stereo not given) | 1.49% (inactive)
84 | CN1C(C)(C)c2ccccc2OS1(=O)=O | 2.21% (inactive)
85 | O=C(CN1CCN(S(=O)(=O)c2ccccc2F)CC1)NC1CCCC1 | 1.27% (inactive)
86 | COc1ccc(S(=O)(=O)N2CCC(C(=O)NCCC(=O)NCc3ccccn3)CC2)cc1 | 5.8% (inactive)
87 | O=C(NCc1ccccc1)[C@H]1CCCN1C(=O)[C@H]1CCCN1C(=O)c1ccc(Cl)cc1 | 2.99% (inactive)
88 | COc1ccc(C2=Nn3c(nnc3-c3ccccc3Cl)SC2)cc1OCC1CC1 | -2.82% (inactive)
89 | Cc1ccc(S(=O)(=O)Cc2ccccc2Cl)cc1 | -2.25% (inactive)
90 | CC(NC(=O)CN1CCN(c2cccc(Cl)c2)CC1)c1ccccc1 (stereo not given) | 2.41% (inactive)
91 | CC(C)(C)c1ccc(C(=O)OCC(=O)Nc2sc3c(c2C#N)CCC3)cc1 | 8.14% (inactive)
92 | COc1ccc(C(CNC(=O)c2cccc3cccnc23)N(C)C)cc1 (stereo not given) | -38.7% (inactive)
93 | COc1ccc(-c2nc(NCCCN(C)C)c3ccccc3n2)cc1 | -3.68% (inactive)
94 | COC(=O)[C@@H]1[C@H](CCc2ccccc2)NC(=O)N(Cc2ccccc2)[C@@H]1C | 9.65% (inactive)
95 | COc1ccc(C2=Nc3ccccc3N(C(=O)c3ccncc3)C2C(=O)NC(C)C)cc1 (stereo not given) | 6.76% (inactive)
